# ChEMBL document CHEMBL3988442, “University of Dundee, Small-Polar-MMV Screening Library” (2021)
# Biological target: T1, Methionyl-tRNA synthetase, putative (Leishmania donovani (strain BPK282A1)) (UniProt E9BF75)
# T1 sequence (whole entry): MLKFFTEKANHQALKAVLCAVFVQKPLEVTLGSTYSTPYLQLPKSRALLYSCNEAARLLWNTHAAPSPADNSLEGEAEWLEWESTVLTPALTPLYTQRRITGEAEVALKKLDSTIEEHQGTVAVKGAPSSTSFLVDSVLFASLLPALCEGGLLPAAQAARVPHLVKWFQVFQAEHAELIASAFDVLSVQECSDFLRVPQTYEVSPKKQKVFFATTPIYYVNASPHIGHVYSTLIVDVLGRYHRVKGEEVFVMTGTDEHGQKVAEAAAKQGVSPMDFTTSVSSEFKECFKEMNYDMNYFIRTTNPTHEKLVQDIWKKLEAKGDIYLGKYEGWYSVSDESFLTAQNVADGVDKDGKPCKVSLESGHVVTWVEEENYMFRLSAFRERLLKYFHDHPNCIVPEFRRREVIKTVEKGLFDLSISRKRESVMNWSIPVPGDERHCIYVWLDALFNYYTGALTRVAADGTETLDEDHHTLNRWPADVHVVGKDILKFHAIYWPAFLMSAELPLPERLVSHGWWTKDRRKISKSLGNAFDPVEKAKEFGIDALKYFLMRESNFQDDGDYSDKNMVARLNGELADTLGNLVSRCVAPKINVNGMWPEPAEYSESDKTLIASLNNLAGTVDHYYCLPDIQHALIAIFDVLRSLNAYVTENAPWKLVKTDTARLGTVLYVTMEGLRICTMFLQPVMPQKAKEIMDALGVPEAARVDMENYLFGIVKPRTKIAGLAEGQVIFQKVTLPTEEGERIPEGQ
# Experiment: Leishmania donovani Methionine tRNA synthetase (LdMetRS):v7. Dose response assay
# Assay type: functional
# Design: conc 80 nM, time 150 minutes
structure (smiles),measurement,setting,value
COCCNc1nc(-n2nc(C)cc2C)nc2sccc12,PXC50,"BOTTOM 2.201340626, HILLSLOPE 2.387703954, MAX_EFFECT 53.50877193, TOP 100.0",4.03
same,PXC50,MAX_EFFECT 36.45833333,< 4
CS(=O)(=O)N1CCN(c2ccc3ccc(C(=O)NC4CCCC4)cn23)CC1,PXC50,"BOTTOM 3.919126037, HILLSLOPE 1.949141012, MAX_EFFECT 63.17460317, TOP 66.86118232",4.76
same,PXC50,"BOTTOM 4.67001684, HILLSLOPE 2.010919918, MAX_EFFECT 67.58893281, TOP 64.90205504",5
O=C(NCC1(O)CCC(F)(F)CC1)c1cc(=O)c2cc(F)ccc2o1,PXC50,MAX_EFFECT 1.754385965,< 4
same,PXC50,MAX_EFFECT 9.021113244,< 4
CCC(=O)N1CCC(c2ncc3c(n2)CCNC3)CC1,PXC50,MAX_EFFECT 1.814058957,< 4
same,PXC50,MAX_EFFECT 14.20560748,< 4
CCN1CCN(c2nc(-c3cccnc3)nc3sc(C)cc23)CC1,PXC50,MAX_EFFECT 2.18579235,< 4
same,PXC50,MAX_EFFECT -3.20855615,< 4
FC1(F)CCN(Cc2ccncc2)CC12CCN(c1cnccn1)C2 (stereo not given),PXC50,MAX_EFFECT 2.721088435,< 4
same,PXC50,MAX_EFFECT 15.70093458,< 4
N[C@@H]1CCOc2c(Cl)cc(Cl)cc21,PXC50,MAX_EFFECT 3.676470588,< 2.7
same,PXC50,MAX_EFFECT 16.70480549,< 2.7
Cc1nc(N(C)CC(=O)N(C)C)c2c(-c3ccccc3)csc2n1,PXC50,MAX_EFFECT 5.289672544,< 4
same,PXC50,MAX_EFFECT 6.361323155,< 4
Cc1nc(NCCCO)c2c(-c3cccs3)csc2n1,PXC50,MAX_EFFECT 5.852417303,< 4
same,PXC50,MAX_EFFECT 7.808564232,< 4
Nc1nc(-c2cccs2)cc(C(F)(F)F)n1,PXC50,MAX_EFFECT 6.382978723,< 4
same,PXC50,MAX_EFFECT 7.772020725,< 4
O=C(NCC1(O)CCC(F)(F)CC1)c1cc(=O)c2cc(O)ccc2o1,PXC50,MAX_EFFECT 6.858054226,< 4
same,PXC50,MAX_EFFECT 7.869481766,< 4
CS(=O)(=O)N1CCN(c2ccc3ncc(C(=O)NC4CCCC4)cn23)CC1,PXC50,MAX_EFFECT 7.456140351,< 4
same,PXC50,MAX_EFFECT 9.895833333,< 4
Cc1sc2nc(CN3CCOCC3)nc(NCCO)c2c1C,PXC50,MAX_EFFECT 7.650273224,< 4
same,PXC50,MAX_EFFECT 8.021390374,< 4
FC(F)(F)c1nc(N2CCOCC2)nc2c1CCCCC2,PXC50,MAX_EFFECT 7.808564232,< 4
same,PXC50,MAX_EFFECT 8.396946565,< 4
CCc1cc2c(NC(CC(C)C)C(=O)O)nc(C)nc2s1 (stereo not given),PXC50,MAX_EFFECT 8.0,< 4
same,PXC50,MAX_EFFECT 13.22751323,< 4
Cc1ccc(-c2cc(C(F)(F)F)nc(NCCN(C)C)n2)cc1,PXC50,MAX_EFFECT 8.163265306,< 4
same,PXC50,MAX_EFFECT 8.333333333,< 4
Cc1nc(N2CCC(N3CCSCC3)CC2)c2ccsc2n1,PXC50,MAX_EFFECT 8.29015544,< 4
same,PXC50,MAX_EFFECT 9.042553191,< 4
O=C(c1cc[nH]n1)N1CCC(F)(F)C2(CCN(c3ccccn3)C2)C1 (stereo not given),PXC50,MAX_EFFECT 8.450704225,< 4
same,PXC50,MAX_EFFECT 10.92592593,< 4
Cc1sc2nc(-c3cccnc3)nc(NCCOCCO)c2c1C,PXC50,MAX_EFFECT 9.042553191,< 4
same,PXC50,MAX_EFFECT 9.844559585,< 4
Cc1nccn1CCCn1cncc1-c1ccc2c(c1)CCCN2C,PXC50,MAX_EFFECT 9.523809524,< 4
same,PXC50,MAX_EFFECT 19.43925234,< 4
O=C(O)C1CCCN1c1nc(-c2ccc(Cl)c(Cl)c2)cc(C(F)(F)F)n1 (stereo not given),PXC50,MAX_EFFECT 9.660574413,< 4
same,PXC50,MAX_EFFECT 10.44386423,< 4
Clc1cc(Cl)c2c(c1)NCCC2,PXC50,MAX_EFFECT 10.1511879,< 3
same,PXC50,MAX_EFFECT 15.01901141,< 3
CCc1nc(NCCCOC(C)C)c2c3c(sc2n1)CCC3,PXC50,MAX_EFFECT 10.56511057,< 4
same,PXC50,MAX_EFFECT 12.06030151,< 4
COCCN(Cc1cnn(C)c1)c1nc(C)nc2sccc12,PXC50,MAX_EFFECT 10.70496084,< 4
same,PXC50,MAX_EFFECT 11.48825065,< 4
COc1ccc(C(=O)[C@H]2C[C@@H]2CN(Cc2ccccn2)Cc2ccccn2)cc1,PXC50,MAX_EFFECT 11.1627907,< 4
same,PXC50,MAX_EFFECT 16.55011655,< 4
CN(c1ncnc2c1CCC2)C1CCCN(c2cccnn2)C1 (stereo not given),PXC50,MAX_EFFECT 11.7370892,< 4
same,PXC50,MAX_EFFECT 15.37037037,< 4
CS(=O)(=O)N1CCN(c2ccc3c(F)cc(C(=O)NC4CCCC4)cn23)CC1,PXC50,MAX_EFFECT 12.5,< 4
same,PXC50,MAX_EFFECT 15.35087719,< 4
Cc1cc(C)n(-c2nc(N3CCCC3)c3c4c(sc3n2)CCCC4)n1,PXC50,MAX_EFFECT 18.42105263,< 4
same,PXC50,MAX_EFFECT 18.75,< 4
O=C1CN(c2nc(-c3cccnc3)nc3sc4c(c23)CCCC4)CCN1,PXC50,MAX_EFFECT 24.0,< 4
same,PXC50,MAX_EFFECT 26.98412698,< 4
O=C1CN(c2nc(-c3cccs3)nc3sc4c(c23)CCCC4)CCN1,PXC50,MAX_EFFECT 29.33333333,< 4
same,PXC50,MAX_EFFECT 31.74603175,< 4
